PubChem BioAssay AID463173 (ICCB-Longwood Screening Facility, Harvard Medical School, 2010)
Among all 52,000 compounds or so, about 4,300 (8.3%) were called active. Rule as the data show it: active = survival mostly below about 52% (no sharp cut-off); inactive = mostly above about 56%. The full list was thinned out, with actives kept by preference.

These compounds were tested on DeltatarO mutant (assay: growth inhibition of S. aureus wild type versus tarO mutant, primary screen, teichoic acid synthesis inhibitors, RN4220, OD600 (AID 463173)). Settings: OD600, 18 h, active compounds read low, screened at 18.75 µg/mL (by protocol).

Compound | survival
Cc1cccc(N(C)S(=O)(=O)c2nnc(NC(=O)C(C)Oc3ccccc3)s2)c1 (configuration not stated) | 54% (inactive)
CCOC(=O)c1ccc(Nc2c(-c3cccc(O)c3)nc3nc[nH]n23)cc1 | 46% (active)
Cc1ccc(-c2cc(C(F)(F)F)c(C#N)c(SCC(=O)O)n2)cc1 | 66% (inactive)
CC(C)c1ccc2oc(-c3cc(NC(=O)c4cccnc4)ccc3Cl)nc2c1 | -2% (active)
Cc1ccccc1NC(=O)CN1C(=O)CCn2nc(-c3cccn3C)cc21 | 83% (inactive)
CC(C)Nc1ccc(-c2nc(-c3ccccn3)no2)cc1[N+](=O)[O-] | 38% (active)
Cc1cccc(N(CC(=O)NCCSCc2ccccc2)S(=O)(=O)c2ccccc2)c1C | 57% (inactive)
Cc1cccc(C)c1OCc1nc2c3cnn(-c4ccccc4F)c3ncn2n1 | 109% (inactive)
CC(C)C(=O)N1C2CCC1CC(O)(c1ccccc1F)C2 (configuration not stated) | 86% (inactive)
COc1ccc(CNC(=O)CCS(=O)(=O)c2ccc3c(c2)oc(=O)n3C)cc1 | 75% (inactive)
CCOc1ccc(NC(=O)c2ccc(-c3cccc(Cl)c3C)o2)cc1 | 42% (active)
Cc1c(Cl)cccc1NC(=O)Cn1nnc2sc3c(c2c1=O)CCCC3 | 75% (inactive)
O=C(Cc1cccs1)NC1CC(=O)N(c2ccc(Cl)cc2)C1 (configuration not stated) | 67% (inactive)
CCC(=O)N1CCc2cc(S(=O)(=O)NC(Cc3ccccc3)C(=O)Nc3ccccc3C)ccc21 (configuration not stated) | 118% (inactive)
O=C(C1=C(N2CCCCC2)c2ccccc2S(=O)(=O)N1)c1ccccc1 | 94% (inactive)
Cc1cccc(-c2noc(-c3ccc(N4CCN(C)CC4)c([N+](=O)[O-])c3)n2)c1 | 22% (active)
COc1ccc(-c2nn3c(=O)cc(CN4CCN(C(=O)Nc5ccc(C)c(Cl)c5)CC4)nc3s2)cc1 | 78% (inactive)
COc1ccc(N2CCN(c3nc4ccc(C)cc4n4nnnc34)CC2)cc1 | -5% (active)
O=c1c2ccccc2n(Cc2cccc(Cl)c2)c(=O)n1Cc1ccccc1 | 124% (inactive)
O=C(Nc1ccccc1C(F)(F)F)c1noc2c1CCCC2 | 63% (inactive)
CCn1nc(CCC(=O)O)c2ccccc2c1=O | 80% (inactive)
CCOC(=O)c1ccc(NC(=O)c2cn(-c3ccccc3)nc2-c2ccc(Br)cc2)cc1 | 70% (inactive)
CCOC(=O)c1c(-c2ccccc2)csc1NC(=O)c1cc(-c2ccc(F)cc2)on1 | 66% (inactive)
CCOc1ccc(NC(=O)CC2C(=O)N(c3cccc(C)c3)C(=O)N2Cc2ccco2)cc1 (configuration not stated) | 83% (inactive)
O=C(CNS(=O)(=O)c1cccs1)N1CCN(c2cccc(C(F)(F)F)c2)CC1 | 83% (inactive)
Cc1ccc2c(CC(=O)Nc3cccc(Cl)c3C)coc2c1 | 100% (inactive)
CN1CCN(C(=O)c2ccccc2C(=O)O)CC1 | 96% (inactive)
